Source: PubChem BioAssay (EPA / NIEHS)
The source made the active and inactive calls. How the source made its calls: active means hit-call score of the fitted dose curve at least 0.9, where 1 is the maximum; inactive means score below 0.9.

Key:
Settings in all cases: mRNA level, 48 h; actives raise or lower the signal
[1] = read-out: Cytochrome P450 (CYP1A1), CYP1A1 (gene 1543); experiment: LTEA_HepaRG_CYP1A1: Life Technologies and Expression Analysis (LTEA) Assay for Cytochrome P450 (CYP1A1) using HepaRG (AID 2283454)
Outline: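 Differentiated human HepaRG cells, after 48 h plating, exposed in duplicate for 48 h in serum-free induction medium to 8 half-log concentrations up to 100 uM in 0.5% DMSO. CYP1A1 mRNA by qRT-PCR, normalized to ACTB/GAPDH/POLR2A; bidirectional fit versus DMSO.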

[2] = read-out: CFLAR gene, CFLAR (gene 8837); experiment: LTEA_HepaRG_CFLAR: Life Technologies and Expression Analysis (LTEA) Assay for CFLAR gene using HepaRG (AID 2283455)
Outline: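 HepaRG cells were plated for 48 h, switched to serum-free induction medium, then exposed in duplicate for 48 h to 8 concentrations (top 100 uM, half-log steps, 0.5% DMSO). CFLAR mRNA was measured by qRT-PCR, normalized to ACTB, GAPDH and POLR2A.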

[3] = read-out: growth arrest and DNA damage 45 (GADD45A), GADD45A (gene 1647); experiment: LTEA_HepaRG_GADD45A: Life Technologies and Expression Analysis (LTEA) Assay for growth arrest and DNA damage 45 (GADD45A) using HepaRG (AID 2283458)
Outline: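 Human HepaRG liver cells are treated in duplicate for 48 h with chemicals in 0.5% DMSO, highest concentration 100 uM. Expression is read by qRT-PCR and analyzed in both directions against vehicle.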

[4] = read-out: ABC Transporter (ABCB1), ABCB1 (gene 5243); experiment: LTEA_HepaRG_ABCB1: Life Technologies and Expression Analysis (LTEA) Assay for ABC Transporter (ABCB1) using HepaRG (AID 2283460)
Outline: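 Differentiated human HepaRG cells, plated 48 h then switched to serum-free induction medium, were exposed in duplicate to eight half-log concentrations up to 100 uM in 0.5% DMSO for 48 h. ABCB1 mRNA was measured by TaqMan qRT-PCR, normalized to ACTB/GAPDH/POLR2A.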

[5] = read-out: growth arrest and DNA damage 45 (GADD45B), GADD45B (gene 4616); experiment: LTEA_HepaRG_GADD45B: Life Technologies and Expression Analysis (LTEA) Assay for growth arrest and DNA damage 45 (GADD45B) using HepaRG (AID 2283461)
Outline: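 Differentiated human HepaRG cells in serum-free induction medium exposed 48 h in duplicate to eight concentrations, top 100 uM, half-log steps, 0.5% DMSO. GADD45B mRNA by TaqMan qRT-PCR, normalized to ACTB, GAPDH, POLR2A; bidirectional fit versus DMSO.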

[6] = read-out: ABC Transporter (ABCC3), ABCC3 (gene 8714); experiment: LTEA_HepaRG_ABCC3: Life Technologies and Expression Analysis (LTEA) Assay for ABC Transporter (ABCC3) using HepaRG (AID 2283462)
Outline: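 Differentiated human HepaRG cells exposed 48 h in serum-free induction medium, 0.5% DMSO vehicle, 8-point half-log series to 100 uM in duplicate. ABCC3 mRNA by qRT-PCR, normalised to ACTB, GAPDH, POLR2A; bidirectional fit vs DMSO.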

[7] = read-out: ABC Transporter (ABCB11), ABCB11 (gene 8647); experiment: LTEA_HepaRG_ABCB11: Life Technologies and Expression Analysis (LTEA) Assay for ABC Transporter (ABCB11) using HepaRG (AID 2283463)
Outline: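 Differentiated human HepaRG cells were exposed for 48 h in serum-free induction medium to eight half-log concentrations up to 100 uM in 0.5% DMSO. ABCB11 mRNA was quantified by qRT-PCR, normalized to ACTB, GAPDH and POLR2A, and fitted bidirectionally versus DMSO.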

[8] = read-out: ABC Transporter (ABCC2), ABCC2 (gene 1244); experiment: LTEA_HepaRG_ABCC2: Life Technologies and Expression Analysis (LTEA) Assay for ABC Transporter (ABCC2) using HepaRG (AID 2283464)
Outline: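 Differentiated HepaRG cells in serum-free induction medium exposed 48 h to eight half-log concentrations up to 100 uM, 0.5% DMSO, in duplicate. ABCC2 mRNA measured by qRT-PCR (TaqMan, Fluidigm), normalized to ACTB, GAPDH and POLR2A. Fitted in both directions against DMSO.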

[9] = read-out: Broad substrate specificity ATP-binding cassette transporter ABCG2 (Homo sapiens) (UniProt Q9UNQ0); experiment: LTEA_HepaRG_ABCG2: Life Technologies and Expression Analysis (LTEA) Assay for ABC Transporter (ABCG2) using HepaRG (AID 2283465)
Outline: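 Differentiated HepaRG cells in serum-free induction medium were exposed for 48 h, in duplicate, to eight half-log concentrations up to 100 uM in 0.5% DMSO. ABCG2 mRNA was measured by TaqMan qRT-PCR, normalized to ACTB, GAPDH and POLR2A, and fitted bidirectionally versus DMSO.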

[10] = read-out: Peroxisomal acyl-coenzyme A oxidase 1 (ACOX1) gene, ACOX1 (gene 51); experiment: LTEA_HepaRG_ACOX1: Life Technologies and Expression Analysis (LTEA) Assay for Peroxisomal acyl-coenzyme A oxidase 1 (ACOX1) gene using HepaRG (AID 2283467)
Outline: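 Differentiated human HepaRG cells were exposed in duplicate for 48 h in serum-free induction medium to eight half-log concentrations up to 100 uM in 0.5% DMSO. ACOX1 mRNA was then quantified by TaqMan qRT-PCR, normalized to ACTB, GAPDH and POLR2A.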

[11] = read-out: Alkaline Phosphatase, Placental (ALPP) gene, ALPP (gene 250); experiment: LTEA_HepaRG_ALPP: Life Technologies and Expression Analysis (LTEA) Assay for Alkaline Phosphatase, Placental (ALPP) gene using HepaRG (AID 2283468)
Outline: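 HepaRG cells plated 48 h, then exposed in duplicate for 48 h in serum-free induction medium to 8-point half-log series from 100 uM in 0.5% DMSO. ALPP mRNA by TaqMan qRT-PCR, normalized to ACTB/GAPDH/POLR2A; bidirectional fit versus DMSO.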

[12] = read-out: Bcl-2 (BAD) gene, BAD (gene 572); experiment: LTEA_HepaRG_BAD: Life Technologies and Expression Analysis (LTEA) Assay for Bcl-2 (BAD) gene using HepaRG (AID 2283469)
Outline: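 Differentiated human HepaRG cells in serum-free induction medium were exposed in duplicate for 48 h to eight concentrations (top 100 uM, half-log steps, 0.5% DMSO). BAD mRNA was quantified by qRT-PCR normalised to ACTB, GAPDH and POLR2A, with bidirectional fitting versus DMSO.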

[13] = read-out: Bcl-2 (BAX) gene, BAX (gene 581); experiment: LTEA_HepaRG_BAX: Life Technologies and Expression Analysis (LTEA) Assay for Bcl-2 (BAX) gene using HepaRG (AID 2283470)
Outline: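 Concentration-response endpoint fitted in both directions relative to 0.5% DMSO vehicle. Human HepaRG cultures receive test chemicals for 48 h at up to 100 uM; BAX mRNA is quantified by qRT-PCR against housekeeping genes.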

[14] = read-out: adenosine kinase (ADK) gene, ADK (gene 132); experiment: LTEA_HepaRG_ADK: Life Technologies and Expression Analysis (LTEA) Assay for adenosine kinase (ADK) gene using HepaRG (AID 2283471)
Outline: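 ADK expression quantified by qRT-PCR, normalised to three housekeeping genes, after 48 h exposure of HepaRG cells to eight concentrations (top 100 uM, half-log steps, duplicate, 0.5% DMSO). Up- or down-regulation fitted relative to vehicle.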

[15] = read-out: Alpha-fetoprotein (AFP) gene, AFP (gene 174); experiment: LTEA_HepaRG_AFP: Life Technologies and Expression Analysis (LTEA) Assay for Alpha-fetoprotein (AFP) gene using HepaRG (AID 2283472)
Outline: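 After a 48 h plating period, cells are moved to serum-free induction medium and dosed in duplicate (100 uM maximum, half-log dilutions, 0.5% DMSO) for another 48 h. Total RNA goes to TaqMan qRT-PCR; AFP signal is housekeeping-normalized.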

[16] = read-out: BCL2L11 (gene 10018); experiment: LTEA_HepaRG_BCL2L11: Life Technologies and Expression Analysis (LTEA) Assay for Bcl-2 (BCL2L11) gene using HepaRG (AID 2283473)
Outline: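 Differentiated human HepaRG cells were exposed 48 h in serum-free induction medium to eight half-log concentrations up to 100 uM in 0.5% DMSO, in duplicate. BCL2L11 mRNA was quantified by TaqMan qRT-PCR, normalized to ACTB, GAPDH and POLR2A; induction or repression fitted versus DMSO.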

[17] = read-out: Forkhead box O3 (FOXO3), FOXO3 (gene 2309); experiment: LTEA_HepaRG_FOXO3: Life Technologies and Expression Analysis (LTEA) Assay for Forkhead box O3 (FOXO3) using HepaRG (AID 2283459)
Outline: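 Differentiated human HepaRG cells in serum-free induction medium were exposed in duplicate for 48 h to eight half-log concentrations up to 100 uM in 0.5% DMSO. FOXO3 mRNA was quantified by qRT-PCR, normalized to ACTB, GAPDH and POLR2A, with bidirectional fitting versus DMSO.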

[18] = read-out: ATP-citrate lyase (ACLY), ACLY (gene 47); experiment: LTEA_HepaRG_ACLY: Life Technologies and Expression Analysis (LTEA) Assay for ATP-citrate lyase (ACLY) using HepaRG (AID 2283466)
Outline: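 Differentiated human HepaRG cells in serum-free induction medium exposed 48 h, in duplicate, to eight half-log concentrations from 100 uM top in 0.5% DMSO; ACLY mRNA measured by qRT-PCR, normalized to ACTB, GAPDH, POLR2A, fitted bidirectionally versus DMSO.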

Measured: AC50

Sequence of Broad substrate specificity ATP-binding cassette transporter ABCG2 (Homo sapiens) (Q9UNQ0 whole entry, looked up): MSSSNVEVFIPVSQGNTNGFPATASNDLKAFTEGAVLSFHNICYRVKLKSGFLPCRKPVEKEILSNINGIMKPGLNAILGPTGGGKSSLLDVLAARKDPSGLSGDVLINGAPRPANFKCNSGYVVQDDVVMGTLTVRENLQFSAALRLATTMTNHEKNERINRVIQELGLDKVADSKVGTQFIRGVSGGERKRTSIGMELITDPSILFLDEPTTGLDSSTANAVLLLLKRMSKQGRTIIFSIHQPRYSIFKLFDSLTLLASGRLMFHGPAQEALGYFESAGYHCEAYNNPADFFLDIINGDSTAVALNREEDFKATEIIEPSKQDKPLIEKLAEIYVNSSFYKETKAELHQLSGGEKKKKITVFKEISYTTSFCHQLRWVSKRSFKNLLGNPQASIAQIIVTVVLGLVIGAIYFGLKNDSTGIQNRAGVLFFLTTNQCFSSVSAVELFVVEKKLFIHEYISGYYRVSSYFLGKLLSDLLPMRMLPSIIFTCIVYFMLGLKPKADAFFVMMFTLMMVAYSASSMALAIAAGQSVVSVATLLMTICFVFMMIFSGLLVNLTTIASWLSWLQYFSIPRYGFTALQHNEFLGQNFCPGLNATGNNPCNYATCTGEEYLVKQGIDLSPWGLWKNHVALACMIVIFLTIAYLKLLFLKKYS

OC(c1ccc(Cl)cc1)(c1cncnc1)c1ccccc1Cl (configuration not stated)
inactive: [2] | [6] | [9] | [12] | [14] | [16]
active: [1] 13 µM | [3] 72.4 µM | [4] 28.5 µM | [5] 66.2 µM | [7] 89.4 µM | [8] 2.46 µM | [10] 92.8 µM | [11] 61.5 µM | [13] 66.4 µM | [15] 80 µM

COC(=O)N(OC)c1ccccc1COc1ccn(-c2ccc(Cl)cc2)n1
inactive: [2] | [5] | [6] | [8] | [11] | [12]
active: [1] 13 µM | [3] 60 µM | [4] 11.6 µM | [7] 38.4 µM | [9] 25 µM | [10] 77.8 µM | [13] 66.7 µM | [14] 77.8 µM | [15] 24.9 µM | [16] 20.5 µM

CN(C)C(=S)SSC(=S)N(C)C
not listed: [18]
inactive: all other assays above

CC(C)C1(C)N=C(c2nc3ccccc3cc2C(=O)O)NC1=O (configuration not stated)
active: [1] 34.6 µM
not listed: [17] | [18]
inactive: all other assays above

CS/C(C)=N/OC(=O)N(C)SN(C)C(=O)O/N=C(\C)SC
active: [7] 33.6 µM
not listed: [17] | [18]
inactive: all other assays above

Fc1ccc(Oc2ccnc3cc(Cl)cc(Cl)c23)cc1
active: [1] 24 µM | [7] 89.8 µM | [9] 50 µM | [11] 50 µM | [15] 89 µM
not listed: [17] | [18]
inactive: all other assays above

CCc1nn(C)c(C(=O)NCc2ccc(C(C)(C)C)cc2)c1Cl
inactive: [1] | [4] | [5] | [12]
active: [2] 30.6 µM | [3] 12 µM | [6] 0.296 µM | [7] 0.877 µM | [8] 14.3 µM | [9] 0.361 µM | [10] 0.369 µM | [11] 0.688 µM | [13] 18 µM | [14] 35.8 µM | [15] 0.965 µM | [16] 0.636 µM

CCOC(=O)C(Cl)Cc1cc(-n2nc(C)n(C(F)F)c2=O)c(F)cc1Cl (configuration not stated)
active: [1] 61.9 µM | [4] 50 µM
not listed: [17] | [18]
inactive: all other assays above

CON(C)C(=O)Nc1ccc(Cl)c(Cl)c1
active: [1] 72.7 µM | [7] 43.1 µM | [8] 85 µM | [9] 78.2 µM | [11] 42 µM | [15] 74.2 µM
not listed: [17] | [18]
inactive: all other assays above

COc1nc(NC(C)C)nc(NC(C)C)n1
active: [1] 36 µM | [4] 9.31 µM
not listed: [17]
inactive: all other assays above

CCNc1nc(Cl)nc(NC(C)C)n1
active: [1] 40.5 µM | [4] 21.2 µM
not listed: [17] | [18]
inactive: all other assays above

O=C(Nc1ccccc1)Nc1ccnc(Cl)c1
inactive: [2] | [5] | [13] | [16]
active: [1] 23.7 µM | [3] 70.7 µM | [4] 84.3 µM | [6] 85.7 µM | [7] 26.5 µM | [8] 89.9 µM | [9] 83.9 µM | [10] 73.7 µM | [11] 3.48 µM | [12] 74.2 µM | [14] 78.2 µM | [15] 25.2 µM

CNC(=O)ON=CC(C)(C)SC
not listed: [18]
inactive: all other assays above

C#CCOS(=O)OC1CCCCC1Oc1ccc(C(C)(C)C)cc1 (configuration not stated)
inactive: [1] | [6] | [11] | [12] | [13] | [16]
active: [2] 27.4 µM | [3] 50 µM | [4] 50 µM | [5] 14.9 µM | [7] 23.2 µM | [8] 23.6 µM | [9] 50 µM | [10] 29.1 µM | [14] 30.1 µM | [15] 29.5 µM
